± gives the standard deviation.
What was measured:
[1] = test system: MILI (PIWIL2) piRISC loaded with piRNA #1 (26 nt); experiment: pre-steady-state target cleavage rate (min^-1); guide: piRNA #1 5'p-UGAGGUAGUAGGUUGUAUAGUAUCCA; higher = faster piRNA-guided slicing of the target; details: auxiliary factor: 500 nM mouse GTSF1;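 further: 1 nM active piRISC with 0.1 nM target library at 33 °C single turnover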
In short: (§1)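 Three pooled Cleave-'n-Seq trials supplied the data, with k3 capped at 0.0001 min^-1. In each, […] transcribed, DNA-blocked target RNA library and 1 nM active affinity-purified piRISC with one synthetic guide reacted in HEPES–potassium acetate buffer at 33 °C for 0–8 or 0–960 min, with or without 500 nM GTSF1 partner protein. Uncleaved targets were sequenced and normalised to depth and to weakly complementary targets. A burst-and-steady-state fit provided the pre-steady-state cleavage rate.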

[2] = test system: EfPiwi piRISC loaded with piRNA #1 (26 nt); experiment: pre-steady-state target cleavage rate (min^-1); auxiliary factor: 500 nM Ephydatia muelleri Gtsf1; guide: piRNA #1 5'p-UGAGGUAGUAGGUUGUAUAGUAUCCA; MIWI and MILI are mouse PIWI proteins and EfPiwi is from a freshwater sponge; tags in brackets are library labels; higher = faster piRNA-guided slicing of the target
In short: as §1

Sequence	pre-steady-state target cleavage rate [1]	pre-steady-state target cleavage rate [2]
GGAGUGGAUACAAUACAACCUACUACCUCA	0.174 ± 0.0095	0.0165 ± 0.0068
GGAGAGGAUACUAUACAACCUACUACCUCG [g2:g25:cont:t1G]	0.175 ± 0.015	0.143 ± 0.048
GGAGAGGAUACAAUACAACCUACUACCACA	0.146 ± 0.015	0.00265 ± 0.0022
GGAGAGGAUACUAAACAACCUACUACCACA	0.108 ± 0.011	0.00277 ± 0.002
GGAGUGGAUAGUAUACAACCUUCUACCUCA	0.0115 ± 0.0038	0.00338 ± 0.0021
GGAGACGAUACUAUACAACCUUCUACCACA	0.00864 ± 0.0028	0.00454 ± 0.0022
GGAGACCUUUCUAUACAACCUACUACCUCA	0.0895 ± 0.0097	0.11 ± 0.036
GGAGACGAAUACUAUACAACCUACUACCUCA	0.178 ± 0.015	0.0529 ± 0.018
GGAGUCGAUACAAUACAACCUACUACCUCA	0.177 ± 0.012	0.00908 ± 0.0047
GGAGACGAUACUAUAGAACCUACUACCUGA	0.0908 ± 0.021	0.00292 ± 0.0011
GGAGUGGAUACUAUACAAGCUACAACCUCA	0.142 ± 0.014	0.00371 ± 0.0018
GGAGACCACUACUAUACAACCUACUACCUCA	0.149 ± 0.016	0.0313 ± 0.014
GGAGACCUUACUAUACAACGUACUUCCUCA	0.0242 ± 0.0053	0.00315 ± 0.0021
GGAGACGAUACUAUACAACCUACUUCGUCA	0.0101 ± 0.0048	0.00672 ± 0.0024
GGAGUGGAUACUAUACAACCUACUACCUACA	0.122 ± 0.013	0.068 ± 0.024
GGAGACGAUACUAUACUACCUACUACCUGA	0.167 ± 0.021	0.00446 ± 0.0021
GGAGUGGAUACUAAACAACCUACUACGUCA	0.0421 ± 0.0062	0.00252 ± 0.0015
GGAGACGAUACUAUACAACCGACUACCUCA	0.00402 ± 0.0035	0.00284 ± 0.002
GGAGUGGAUACUAUUCAACCUUCUACCUCA	0.00907 ± 0.0019	0.00433 ± 0.0025
GGAGUGGUUACUAUACUACCUACUACCUCA	0.183 ± 0.01	0.00596 ± 0.0023

Sequence	pre-steady-state target cleavage rate [1]	pre-steady-state target cleavage rate [2]
GGAGUGGUAACUAUACAACCUACUACCUCA	0.141 ± 0.016	0.0157 ± 0.0069
GGAGACCUAACUGAUACAACCUACUACCUCA	0.183 ± 0.045	0.00745 ± 0.0044
GGAGACGUUACUAUACAACCAACUACCUCA	0.0041 ± 0.002	0.00407 ± 0.0025
GGAGACCUUACUAUACAACCUACUACGUCA	0.0741 ± 0.01	0.00584 ± 0.0027
GGAGACCUAUCUAUACAACCUACUACCUGA	0.074 ± 0.011	0.00569 ± 0.0033
GGAGACGAUACUAUACUACCUAGUACCUCA	0.0742 ± 0.015	0.00268 ± 0.0016
GGAGACGAUACUAUACAACUUACUACCUCA	0.0232 ± 0.0039	0.0183 ± 0.0077
GGAGACCUUACUAUACAACCUACUACCUCU [g2:g22:cont:t1U]	0.177 ± 0.017	1.04 ± 0.39
GGAGACCUAAGUAAACAACCUACUACCUCA	0.0128 ± 0.0033	0.00575 ± 0.004
GGAGACCUAACUAUGCAACCUACUACCUCA	0.12 ± 0.013	0.00447 ± 0.0039
GGAGUGGAUAGUAUACAAGCUACUACCUCA	0.0697 ± 0.01	0.00224 ± 0.0021
GGAGACCAUACUAUACAUCCUACUACCACA	0.279 ± 0.028	0.00302 ± 0.0024
GGAGUGCAUACUAUACAACGUACUACCUCA	0.0301 ± 0.0044	0.00739 ± 0.0027
GGAGACCAUACUAUACAACCUACUUCCUGA	0.0889 ± 0.02	0.00388 ± 0.0027
GGAGACGAUACUAUGCAACCUACUACCUCA	0.21 ± 0.014	0.0141 ± 0.0066
GGAGUGGAUACUAUACAACCAACUACCUCA	0.00575 ± 0.0022	0.00568 ± 0.002
GGAGUGCAUACUAUACAACCAACUACCUCA	0.00672 ± 0.0023	0.00484 ± 0.0026
GGAGACGAUACUAUACAACGUACUACCACA	0.0317 ± 0.0055	0.0042 ± 0.0021
GGAGAGGAUAGUAUACAACCUACUAGCUCA	0.00705 ± 0.0035	0.00348 ± 0.0023
GGAGACCUUACUAUACAACCUACUACCCA	0.0955 ± 0.016	0.00518 ± 0.0043

Sequence	pre-steady-state target cleavage rate [1]	pre-steady-state target cleavage rate [2]
GGAGACCUAUCUAGUACAACCUACUACCUCA	0.0316 ± 0.0066	0.00434 ± 0.0035
GGAGACCAUACUAACAACCUACUACCUCA	0.114 ± 0.019	0.00859 ± 0.0041
GGAGACAAUACUAUACAACCUACUACCUCA	0.253 ± 0.021	0.0606 ± 0.023
GGAGAGGCAUACUAUACAACCUACUACCUCA	0.177 ± 0.014	0.0477 ± 0.017
GGAGAGGAUACUAUACAUCGUACUACCUCA	0.0374 ± 0.0069	0.00364 ± 0.0019
GGAGAGGAUACAAUACAACCAACUACCUCA	0.00985 ± 0.0026	0.00366 ± 0.0019
GGAGUGGAUACUAUACAACCUACUACUUCA	0.103 ± 0.0082	0.104 ± 0.042
GGAGACCAUACUAUACAACCUUCUACCACA	0.00753 ± 0.0037	0.00301 ± 0.0027
GGAGACGAUACUAUACAACCUACAACCACA	0.0888 ± 0.035	0.00436 ± 0.0022
GGAGAGCUUACUAUACAACCUACUACCUCA	0.132 ± 0.0097	0.0193 ± 0.0089
GGAGAGGAUACAAUACAUCCUACUACCUCA	0.239 ± 0.021	0.00771 ± 0.0035
GGAGAGGAUACUAUACAACCUACUGCCUCA	0.126 ± 0.014	0.00919 ± 0.0038
GGAGACCUUACUAUACAACCUACUACGAGA	0.0846 ± 0.02	0.00452 ± 0.0025
GGAGACCAUACAUACAACCUACUACCUCA	0.119 ± 0.023	0.0126 ± 0.0066
GGAGUCGGAUACUAUACAACCUACUACCUCA	0.187 ± 0.015	0.0621 ± 0.024
GGAGACGAUACUAUACAACCUACUACCAGA	0.125 ± 0.02	0.00503 ± 0.0015
GGAGUGGAAACUAUACAACCUACUACGUCA	0.0633 ± 0.012	0.00326 ± 0.0026
GGAGUGGAUACUAUAGAACCUACUACCUCA	0.178 ± 0.0098	0.00377 ± 0.0019
GGAGUGGUAUACUAUACAACCUACUACCUCA	0.166 ± 0.011	0.0155 ± 0.0067
GGAGACGUUACUAUACAACCUACUAGCUCA	0.0954 ± 0.016	0.0029 ± 0.0017

Reference: the supplement of paper PMC10338343
